According to PubChem BioAssay (NCATS):
Where “and” joins values, the source holds several entries; their conditions need not be identical. Equal values may be shown once. Inconclusive results are not listed. Calls of active or inactive are those of the source. Unless noted, calls follow the shape of the dose curve; as a rule, active = well fitted curve in either direction with a large enough effect (not every such curve was filed as active); inconclusive = small, poorly fitted or top-dose-only effect, or another doubt; inactive = flat fitted curve, though single readings scatter.

Columns and labels:
[1] = Stat Signaling Pathway (AID 446); settings: ME-180 SIE beta-lactamase reporter, IL-6 stimulated, 5 h; series mostly up to 17.2 µM;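 also: ME-180 cervical cancer cells given 40 pM IL-6 alongside compound; SIE-controlled beta-lactamase reporter measured as 460/530 nm FRET emission ratio; % is scaled to controls: 0 for no effect and ±100 for the full control effect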
Outline: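 IL-6/STAT signaling read in ME-180 cells via an SIE beta-lactamase reporter. Stimulus was 40 pM IL-6 (its AC50) for 5 hrs, so both activation and inhibition register.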

[2] = target: Glucocorticoid receptor (Homo sapiens) (UniProt P04150); experiment: GR-GFP Redistribution (AID 450;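 active = compounds whose dose series gives a full or clear partial fitted curve of increased nuclear translocation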; also: potency is read from the fitted curve at half-maximal effect); settings: U2OS GR-GFP nuclear translocation, laser cytometry, 2 h
Sequence of Glucocorticoid receptor (Homo sapiens) (P04150 whole entry, looked up, the tested form may be a part): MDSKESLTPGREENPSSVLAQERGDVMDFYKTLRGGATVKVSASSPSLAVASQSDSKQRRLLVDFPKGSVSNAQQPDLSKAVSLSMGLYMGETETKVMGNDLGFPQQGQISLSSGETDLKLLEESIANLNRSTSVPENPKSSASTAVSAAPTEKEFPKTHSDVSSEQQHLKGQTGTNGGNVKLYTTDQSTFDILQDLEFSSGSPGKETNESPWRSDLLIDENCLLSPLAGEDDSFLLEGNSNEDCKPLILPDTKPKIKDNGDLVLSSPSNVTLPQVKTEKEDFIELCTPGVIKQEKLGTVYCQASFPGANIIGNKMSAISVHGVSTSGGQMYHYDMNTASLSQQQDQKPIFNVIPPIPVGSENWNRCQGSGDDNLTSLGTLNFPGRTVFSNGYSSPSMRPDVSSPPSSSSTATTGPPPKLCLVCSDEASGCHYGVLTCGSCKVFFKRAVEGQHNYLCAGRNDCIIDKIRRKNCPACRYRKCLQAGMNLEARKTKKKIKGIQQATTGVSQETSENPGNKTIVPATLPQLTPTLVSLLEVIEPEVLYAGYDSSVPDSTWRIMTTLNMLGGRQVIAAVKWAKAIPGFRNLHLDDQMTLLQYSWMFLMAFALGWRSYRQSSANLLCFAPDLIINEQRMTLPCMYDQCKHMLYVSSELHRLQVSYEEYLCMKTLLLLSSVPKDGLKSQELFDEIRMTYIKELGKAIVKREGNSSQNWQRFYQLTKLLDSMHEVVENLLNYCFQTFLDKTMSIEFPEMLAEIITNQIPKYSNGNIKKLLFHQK

[3] = target: Glucocorticoid receptor (Homo sapiens) (UniProt P04150); experiment: GR-EFC Redistribution (AID 451; calls by dose curve; also: potency is read from the fitted curve at half-maximal effect); settings: CHO-K1 GR-EFC translocation, beta-gal luminescence, 2 h
Outline: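 Translocation of GR-ED fusion to nuclear EA restores b-gal, read by luminescence after 1 h room-temperature detection. Engineered CHO-K1 biosensor cells, 1,000/well, exposed 2 h at 37 C to titrations up to 46 uM final.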

[4] = target: Mitogen-activated protein kinase 10 (Mus musculus) (UniProt Q61831); experiment: JNK3 AlphaScreen Assay (AID 530); settings: JNK3 lysate, c-Jun phosphorylation; series mostly up to 57.1 µM;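 also: kinase came from lysate of stimulated human HepG2 cells; signal reports phosphorylation of biotinylated GST-cJun 1-79 at Ser73 with 10 µM ATP; % is scaled to controls: 0 for no effect and ±100 for the full control effect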
Outline: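 Room-temperature AlphaScreen kinase assay; pre-activated HepG2 lysate as JNK3 source, biotin-GST-cJun(1-79) substrate, 10 uM ATP, compound 15 min preincubation.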

[5] = Cell Viability - BJ (AID 421; calls by dose curve;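 also: potency is read from the fitted curve at half-maximal effect; cells exposed to compound for 40 hours at 37 °C before readout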); settings: BJ fibroblast viability, qHTS
Outline: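 Quantitative HTS: ATP depletion in BJ cells after 40 hr compound exposure in complete culture medium, detected with CellTiter-Glo; AC50 from standard Hill fits.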

[6] = Cell Viability - Hek293 (AID 427;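 active = compounds whose dose-response curve shows a full or clear partial loss of cell viability, called from curve shape rather than a numeric limit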;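 also: potency is read from the fitted curve at half-maximal effect; cells exposed to compound for 40 hours at 37 °C before reading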); settings: qHTS
Outline: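 AC50 values derive from Hill-modelled concentration-response of ATP-based luminescence, normalized between DMSO-only and 100 uM tamoxifen controls. Cells were exposed in complete culture medium for 40 hr at 37 °C before detection.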

[7] = Cell Viability - HepG2 (AID 433; calls by dose curve;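 also: potency is read from the fitted curve at half-maximal effect; potency for ATP loss meaning cytotoxicity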); settings: qHTS
Outline: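 Read-out is luciferase-based quantitation of cellular ATP as a measure of viable HepG2 cells after 40 h treatment at 37 °C. Signal decrease is scaled between DMSO-only and 100 uM tamoxifen controls, with AC50 fitted by the Hill equation.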

[8] = Cell Viability - MRC5 (AID 434; calls by dose curve;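 also: potency is read from the fitted curve at half-maximal effect; cells exposed to compound for 40 hours at 37 °C; potency reflects cytotoxicity seen as loss of intracellular ATP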); settings: MRC5 lung fibroblast viability, qHTS
Outline: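 qHTS cytotoxicity in human lung fibroblast MRC5 cells; 40 hr treatment, 37 °C; cellular ATP by luciferase luminescence; DMSO = 0%, 100 uM tamoxifen = 100% inhibition; Hill-fit AC50.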

[9] = Cell Viability - SK-N-SH (AID 435; calls by dose curve;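 also: potency is read from the fitted curve at half-maximal effect; compound exposure lasted 40 h at 37 °C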); settings: SK-N-SH neuroblastoma cell viability qHTS
Outline: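 Luminescent ATP signal served as the viability read-out after 40 hours of compound treatment of human neuroblastoma SK-N-SH cells. Concentration-response data, scaled between DMSO and 100 uM tamoxifen, gave AC50 values by standard Hill modeling.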

[10] = Cell Viability - N2a (AID 540; active = well fitted curve in the direction sought with a large enough effect; an effect the other way counts as inactive or inconclusive;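 also: cells exposed to compound for 40 h at 37 °C; plate controls were DMSO alone for no effect and tamoxifen control for full effect; nearly all actives have a fitted effect of over 45% in size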); settings: N2a mouse neuroblastoma cell viability; activity change, negative = cytotoxicity: at 92.2 µM (top of the series)
Outline: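 First, 1500 N2a cells per well incubate 5 hr at 37 °C; next, compounds are added and incubated 40 hr at 37 °C; finally CellTiter-Glo is added and luminescence read after 20 min, with AC50 derived by Hill modeling.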

[11] = Cell Viability - NIH 3T3 (AID 541; active = well fitted curve in the direction sought with a large enough effect; an effect the other way counts as inactive or inconclusive;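 also: plate controls were DMSO alone for no effect and tamoxifen positive control for full effect; nearly all actives have a fitted effect of over 25% in size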); settings: NIH 3T3 cell viability, qHTS; activity change, negative = cytotoxicity: at 92.2 µM (top of the series)
Outline: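 AC50 values reflect concentration-dependent loss of intracellular ATP in NIH 3T3 cells after 40 hr treatment in complete culture medium, quantified by luciferase-based luminescence.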

[12] = Cell Viability - HUV-EC-C (AID 542; active = well fitted curve in the direction sought with a large enough effect; an effect the other way counts as inactive or inconclusive; also: % is scaled to controls: 0 for no effect and ±100 for the full control effect; nearly all actives have a fitted effect of over 35% in size); settings: HUV-EC-C endothelial cell viability, qHTS; series mostly up to 92.2 µM
Outline: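 Decrease in cellular ATP, quantified by luciferase luminescence, reflects toxicity in normal human vascular endothelial HUV-EC-C cells given compound for 40 hr in complete culture medium. Values are AC50s from concentration-response curves.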

[13] = Cell Viability - H-4-II-E (AID 543; active = well fitted curve in the direction sought with a large enough effect; an effect the other way counts as inactive or inconclusive; also: % is scaled to controls: 0 for no effect and ±100 for the full control effect; nearly all actives have a fitted effect of over 35% in size); settings: H-4-II-E rat hepatoma viability; series mostly up to 92.2 µM
Outline: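 Here, cytotoxicity is measured in the rat hepatoma line H-4-II-E as loss of intracellular ATP after 40 hr compound treatment, detected by luciferase luminescence.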

[14] = Cell Viability - SH-SY5Y (AID 544; active = well fitted curve in the direction sought with a large enough effect; an effect the other way counts as inactive or inconclusive;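 also: 0% = DMSO alone and -100% = 100 µM tamoxifen; nearly all actives have a fitted effect of over 55% in size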); settings: SH-SY5Y neuroblastoma cell viability; viability change, negative = cytotoxic: at 92.2 µM (top of the series)
Outline: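 Cytotoxicity is scored as a concentration-dependent fall in intracellular ATP in human SH-SY5Y cells treated 40 hr in complete culture medium. Potency is expressed as AC50 from a Hill equation fit.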

[15] = Cell Viability - Renal Proximal Tubule (AID 545; active = well fitted curve in the direction sought with a large enough effect; an effect the other way counts as inactive or inconclusive;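 also: 0% = DMSO only and -100% = 100 µM tamoxifen; nearly all actives have a fitted effect of over 40% in size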); settings: renal proximal tubule cells viability, primary cells of rat origin; series mostly up to 91.7 µM
Outline: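 Luminescent ATP signal (CellTiter-Glo) served as the viability read-out after 40 hr compound exposure of freshly isolated rat proximal tubule cells at 37 °C. Concentration-dependent ATP loss was fitted with the Hill equation to give AC50.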

[16] = AP1 Signaling Pathway (AID 357); settings: ME-180 (cervical carcinoma) AP-1-bla reporter, EGF-induced, beta-lactamase ratio, 5 h; series mostly up to 17.2 µM;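 also: ME-180 reporter cells stimulated with EGF at its EC50 level; % is scaled to controls: 0 for no effect and ±100 for the full control effect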
Outline: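 Titration-series screen for positive or negative modulators of EC50 EGF-induced signaling in ME-180 cells carrying an AP-1-driven beta-lactamase reporter. After 5 hours at 37 degrees Celsius, CCF4 460nm/530nm emission ratio gave %Activity; AC50 values derived.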

[17] = NFAT Signaling Pathway (AID 444); settings: Jurkat NFAT-bla M1, carbachol, beta-lactamase ratio, 5 h;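 also: carbachol stimulus at about its EC50 of 1 µM final; % is scaled to controls: 0 for no effect and ±100 for the full control effect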
Outline: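 Read-out: CCF4 FRET ratio (460 nm/530 nm) after 1 h RT dye loading, used for %activity and AC50 from titration series. Cells: Jurkat NFAT-β-lactamase/M1 line, treated with compound plus 1 uM carbachol for 5 h, 37 °C.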

[18] = target: Cytochrome P450 1A2 (Homo sapiens) (UniProt P05177); experiment: p450-cyp1a2 (AID 410; calls by dose curve;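 also: -100% = full effect of reference inhibitor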); settings: recombinant CYP1A2, luciferin-ME demethylation, luminescence; series mostly up to 57 µM
Sequence of Cytochrome P450 1A2 (Homo sapiens) (P05177 whole entry, looked up): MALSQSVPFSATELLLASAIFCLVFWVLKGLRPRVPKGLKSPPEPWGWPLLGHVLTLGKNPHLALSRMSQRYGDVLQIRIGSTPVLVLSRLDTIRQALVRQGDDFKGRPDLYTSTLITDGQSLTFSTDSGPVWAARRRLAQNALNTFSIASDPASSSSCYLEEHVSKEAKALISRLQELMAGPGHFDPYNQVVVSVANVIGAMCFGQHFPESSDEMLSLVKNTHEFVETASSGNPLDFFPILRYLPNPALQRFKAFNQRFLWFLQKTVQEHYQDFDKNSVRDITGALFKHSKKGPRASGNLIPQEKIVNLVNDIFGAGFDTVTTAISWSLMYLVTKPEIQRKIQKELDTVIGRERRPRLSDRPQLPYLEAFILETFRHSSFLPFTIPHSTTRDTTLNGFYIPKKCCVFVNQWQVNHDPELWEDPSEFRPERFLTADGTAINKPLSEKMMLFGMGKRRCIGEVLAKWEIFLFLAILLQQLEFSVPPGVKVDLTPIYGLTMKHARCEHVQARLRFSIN
Outline: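 Inhibition was calculated relative to 57 uM furafylline (full inhibition). The reaction used human CYP1A2 at 20nM with Luciferin-ME at its Km, 100uM, driven by an NADPH-regenerating system for 60 min at room temperature.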

O=C1c2c(O)ccc(O)c2C(=O)c2c(NCCNCCO)ccc(NCCNCCO)c21
inactive: outcome [1] | Potency [2] > 46 µM and > 20.6 µM | Potency [3] > 46 µM and > 20.6 µM | outcome [4]

CC(C)NCC(O)c1ccc(O)c(O)c1 (stereo not given)
inactive: Potency [5] > 92 µM | Potency [6] > 92 µM | Potency [7] > 92 µM | Potency [8] > 92 µM | Potency [9] > 92 µM | outcome [4] | activity change, negative = cytotoxicity [10] 0.719% | Potency [11] | outcome [12] | Potency [13] | Potency [14] | Potency [15]

CN(C)C(=N)N=C(N)N
inactive: outcome [16] | activity change, negative = inhibition ([17]; at 17.2 µM (top of the series)) -11.6% | outcome [1] | Potency [2] > 20.6 µM | Potency [3] > 20.6 µM | outcome [4]

OCCN(CCO)c1nc(N2CCCCC2)c2nc(N(CCO)CCO)nc(N3CCCCC3)c2n1
inactive: activity change, negative = inhibition ([17]; at 17.2 µM (top of the series)) 7.02% and -24.7% | activity change, negative = inhibition ([17]; at 38 µM (top of the series)) -0.6% | outcome [1] | outcome [4]

CNCCCC12CCC(c3ccccc31)c1ccccc12
inactive: outcome [16] | outcome [1] | Potency [2] > 46 µM and > 20.6 µM | Potency [3] > 46 µM and > 20.6 µM | outcome [4]

COc1cc2nc(N3CCN(C(=O)c4ccco4)CC3)nc(N)c2cc1OC
inactive: Potency [18] | outcome [1] | outcome [4]

Clc1ccc(C(c2ccccc2Cl)C(Cl)Cl)cc1 (stereo not given)
active: activity change, negative = cytotoxicity [10] -100%
inactive: Potency [7] > 92 µM | Potency [11] | outcome [12] | Potency [15]

O=C(c1ccc(F)cc1)C1CCN(CCn2c(=O)[nH]c3ccccc3c2=O)CC1
inactive: outcome [16] | activity change, negative = inhibition ([17]; at 17.2 µM (top of the series)) -11.4% and -13.2% | outcome [1] | Potency [2] > 46 µM and > 20.6 µM | Potency [3] > 46 µM and > 20.6 µM | outcome [4]

CN(C)CCOC(c1ccccc1)c1ccccc1
inactive: outcome [16] | outcome [1] | outcome [4]

NC(=O)NO
inactive: outcome [16] | activity change, negative = inhibition ([17]; at 38 µM (top of the series)) 9.2% | outcome [1] | Potency [2] > 46 µM | Potency [3] > 46 µM | outcome [4]

COc1ccc(C2CNC(=O)C2)cc1OC1CCCC1 (stereo not given)
inactive: outcome [16] | activity change, negative = inhibition ([17]; at 17.2 µM (top of the series)) -22.4% | outcome [1] | Potency [2] > 20.6 µM

NC12CC3CC(CC(C3)C1)C2
inactive: outcome [16] | activity change, negative = inhibition ([17]; at 17.2 µM (top of the series)) 5.54% | activity change, negative = inhibition ([17]; at 38 µM (top of the series)) -1.81% | outcome [1] | Potency [2] > 46 µM and > 20.6 µM | Potency [3] > 46 µM and > 20.6 µM | outcome [4]
